In PubChem BioAssay AID1159580 (chemical genetic matrix, 2015):
“And” between values parts separate entries of the source, which are not always exact repeats. Equal values may be shown once. Screen size: about 5,500 compounds; about 2,000 (36%) were called active. Inconclusive results (about 18%) are left out. The list shows a part of the results. Unmarked numbers belong to inactive results. Cut-off read from the data, not from the text of the source: active = normalized growth mostly below about 0.91 (no sharp cut-off); inconclusive = no clear call, values can overlap the other calls; inactive = mostly above about 0.92.

Test: chemical genetic growth profiling, strain panel (AID 1159580);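 note: tested at 20 µM; growth read once vehicle control cultures reached saturation at 30 °C; 1 = growth at the plate median or of vehicle wells; lower values mean less growth of the strain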
Settings: S. cerevisiae deletion strains, growth OD

## CCCCCCCCCc1ccc(O)cc1
Locus YAL013W, strain DEP1, hits give low values
  normalized growth: 0.118 (active)
Locus YAL021C, strain ccr4, hits give low values
  normalized growth: 0.0845 (active)
Locus YAL026C, strain drs2, hits give low values
  normalized growth: 0.0626 (active)
Locus YAL030W, strain snc1, hits give low values
  normalized growth: 0.0571 (active)
Locus YBL061C, strain skt5, hits give low values
  normalized growth: 0.0594 (active)
Locus YBR009C, strain hhf1, hits give low values
  normalized growth: 0.0563 (active)
Locus YBR021W, strain FUR4, hits give low values
  normalized growth: 0.215 (active)
Locus YBR023C, strain chs3, hits give low values
  normalized growth: 0.0626 (active)
Locus YBR171W, strain sec66, hits give low values
  normalized growth: 0.0781 (active)
Locus YBR229C, strain ROT2, hits give low values
  normalized growth: 0.144 (active)
Locus YBR231C, strain swc5, hits give low values
  normalized growth: 0.0635 (active)
Locus YBR279W, strain paf1, hits give low values
  normalized growth: 0.066 (active)
Locus YCL011C, strain gbp2, hits give low values
  normalized growth: 0.0546 (active)
Locus YCL016C, strain dcc1, hits give low values
  normalized growth: 0.0648 (active)
Locus YCL029C, strain bik1, hits give low values
  normalized growth: 0.617 (active)
Locus YCL061C, strain MRC1, hits give low values
  normalized growth: 0.0666 (active)
Locus YCL069W, strain vba3, hits give low values
  normalized growth: 0.0655 (active)
Locus YCR088W, strain abp1, hits give low values
  normalized growth: 0.0637 (active)
Locus YDL005C, strain med2, hits give low values
  normalized growth: 0.0719 (active)
Locus YDL035C, strain GPR1, hits give low values
  normalized growth: 0.0859 (active)
Locus YDL040C, strain nat1, hits give low values
  normalized growth: 0.0822 (active)
Locus YDL074C, strain BRE1, hits give low values
  normalized growth: 0.0981 (active)
Locus YDL101C, strain DUN1, hits give low values
  normalized growth: 0.1 (active)
Locus YDL134C, strain PPH21, hits give low values
  normalized growth: 0.0971 (active)
Locus YDL185W, strain tfp1, hits give low values
  normalized growth: 0.929
Locus YDL192W, strain arf1, hits give low values
  normalized growth: 0.411 (active)
Locus YDR001C, strain nth1, hits give low values
  normalized growth: 0.0685 (active)
Locus YDR069C, strain doa4, hits give low values
  normalized growth: 0.115 (active)
Locus YDR101C, strain arx1, hits give low values
  normalized growth: 0.721 (active)
Locus YDR137W, strain rgp1, hits give low values
  normalized growth: 0.101 (active)
Locus YDR150W, strain NUM1, hits give low values
  normalized growth: 0.529 (active)
Locus YDR159W, strain sac3, hits give low values
  normalized growth: 0.0748 (active)
Locus YDR162C, strain NBP2, hits give low values
  normalized growth: 0.102 (active)
Locus YDR195W, strain ref2
  normalized growth: 0.0909 (active)
Locus YDR297W, strain sur2, hits give low values
  normalized growth: 0.0579 (active)
Locus YDR318W, strain mcm21, hits give low values
  normalized growth: 0.58 (active)
Locus YDR334W, strain swr1, hits give low values
  normalized growth: 0.0683 (active)
Locus YDR335W, strain msn5, hits give low values
  normalized growth: 0.06 (active)
Locus YDR388W, hits give low values
  normalized growth: 0.678 (active)
Locus YDR392W, strain spt3, hits give low values
  normalized growth: 0.0671 (active)
Locus YDR502C, strain sam2, hits give low values
  normalized growth: 0.8 (active)
Locus YEL003W, strain gim4, hits give low values
  normalized growth: 0.0581 (active)
Locus YEL037C, strain rad23, hits give low values
  normalized growth: 0.0885 (active)
Locus YEL061C, strain CIN8 (second series), hits give low values
  normalized growth: 0.059 (active)
Locus YEL061C, strain CIN8, hits give low values
  normalized growth: 0.131 (active)
Locus YER015W, strain faa2, hits give low values
  normalized growth: 0.0639 (active)
Locus YER016W, strain bim1, hits give low values
  normalized growth: 0.0583 (active)
Locus YER110C, hits give low values
  normalized growth: 0.603 (active)
Locus YER111C, strain swi4, hits give low values
  normalized growth: 0.0713 (active)
Locus YER155C, strain BEM2 (second series), hits give low values
  normalized growth: 0.504 (active)
Locus YER155C, strain BEM2, hits give low values
  normalized growth: 0.101 (active)
Locus YER167W, strain BCK2, hits give low values
  normalized growth: 0.117 (active)
Locus YFR010W, strain ubp6, hits give low values
  normalized growth: 0.0798 (active)
Locus YGL078C, strain dbp3, hits give low values
  normalized growth: 0.885 (active)
Locus YGL086W, strain mad1, hits give low values
  normalized growth: 0.697 (active)
Locus YGL167C, strain pmr1, hits give low values
  normalized growth: 0.0729 (active)
Locus YGL173C, strain kem1, hits give low values
  normalized growth: 0.0956 (active)
Locus YGL227W, strain vid30, hits give low values
  normalized growth: 0.0725 (active)
Locus YGL240W, strain doc1, hits give low values
  normalized growth: 0.157 (active)
Locus YGL248W, strain PDE1, hits give low values
  normalized growth: 0.181 (active)
Locus YGL253W, strain hxk2, hits give low values
  normalized growth: 0.0662 (active)
Locus YGR078C, strain PAC10, hits give low values
  normalized growth: 0.174 (active)
Locus YGR135W, strain pre9, hits give low values
  normalized growth: 0.842 (active)
Locus YGR229C, strain SMI1, hits give low values
  normalized growth: 0.0784 (active)
Locus YGR252W, strain gcn5, hits give low values
  normalized growth: 0.518 (active)
Locus YHR013C, strain ard1, hits give low values
  normalized growth: 0.102 (active)
Locus YHR027C, strain rpn1, hits give low values
  normalized growth: 0.0645 (active)
Locus YHR030C, strain SLT2, hits give low values
  normalized growth: 0.0665 (active) and 0.09 (active)
Locus YHR079C, strain IRE1 (second series), hits give low values
  normalized growth: 0.488 (active)
Locus YHR079C, strain IRE1, hits give low values
  normalized growth: 0.107 (active)
Locus YHR094C, strain hxt1, hits give low values
  normalized growth: 0.87 (active)
Locus YHR129C, strain ARP1, hits give low values
  normalized growth: 0.173 (active)
Locus YHR142W, strain chs7, hits give low values
  normalized growth: 0.064 (active)
Locus YHR200W, strain rpn10, hits give low values
  normalized growth: 0.577 (active)
Locus YIL066C, strain RNR3, hits give low values
  normalized growth: 0.116 (active)
Locus YIL073C, strain SPO22, hits give low values
  normalized growth: 0.182 (active)
Locus YIL125W, strain kgd1, hits give low values
  normalized growth: 0.405 (active)
Locus YIR030C, strain dcg1, hits give low values
  normalized growth: 0.762 (active)
Locus YJL092W, strain hpr5, hits give low values
  normalized growth: 0.0838 (active)
Locus YJL095W, strain BCK1 (second series), hits give low values
  normalized growth: 0.0552 (active)
Locus YJL095W, strain BCK1, hits give low values
  normalized growth: 0.0671 (active) and 0.102 (active)
Locus YJL115W, strain asf1, hits give low values
  normalized growth: 0.113 (active)
Locus YJL129C, strain trk1, hits give low values
  normalized growth: 0.0774 (active)
Locus YJL134W, strain LCB3, hits give low values
  normalized growth: 0.308 (active)
Locus YJL154C, strain vps35, hits give low values
  normalized growth: 0.0618 (active)
Locus YJL164C, strain tpk1, hits give low values
  normalized growth: 0.0542 (active)
Locus YJL166W, strain qcr8, hits give low values
  normalized growth: 0.057 (active)
Locus YJL168C, strain set2, hits give low values
  normalized growth: 0.992
Locus YJL187C, strain SWE1 (second series), hits give low values
  normalized growth: 0.193 (active)
Locus YJL187C, strain SWE1, hits give low values
  normalized growth: 0.06 (active)
Locus YJR043C, strain POL32, hits give low values
  normalized growth: 0.107 (active)
Locus YJR066W, strain TOR1, hits give low values
  normalized growth: -0.000468 (active)
